Assay results reported in ChEMBL document CHEMBL3988442, “University of Dundee, Small-Polar-MMV Screening Library” (2021).
Potency and affinity values are given separately.

Each molecule was assayed against Protein translocase subunit SecA (Escherichia coli (strain K12)) (UniProt P10408) (assay: Assay to Identify E. coli SecA ATPase Inhibitors). Conditions: 30 µM.
Protein translocase subunit SecA (Escherichia coli (strain K12)), sequence (P10408 whole entry): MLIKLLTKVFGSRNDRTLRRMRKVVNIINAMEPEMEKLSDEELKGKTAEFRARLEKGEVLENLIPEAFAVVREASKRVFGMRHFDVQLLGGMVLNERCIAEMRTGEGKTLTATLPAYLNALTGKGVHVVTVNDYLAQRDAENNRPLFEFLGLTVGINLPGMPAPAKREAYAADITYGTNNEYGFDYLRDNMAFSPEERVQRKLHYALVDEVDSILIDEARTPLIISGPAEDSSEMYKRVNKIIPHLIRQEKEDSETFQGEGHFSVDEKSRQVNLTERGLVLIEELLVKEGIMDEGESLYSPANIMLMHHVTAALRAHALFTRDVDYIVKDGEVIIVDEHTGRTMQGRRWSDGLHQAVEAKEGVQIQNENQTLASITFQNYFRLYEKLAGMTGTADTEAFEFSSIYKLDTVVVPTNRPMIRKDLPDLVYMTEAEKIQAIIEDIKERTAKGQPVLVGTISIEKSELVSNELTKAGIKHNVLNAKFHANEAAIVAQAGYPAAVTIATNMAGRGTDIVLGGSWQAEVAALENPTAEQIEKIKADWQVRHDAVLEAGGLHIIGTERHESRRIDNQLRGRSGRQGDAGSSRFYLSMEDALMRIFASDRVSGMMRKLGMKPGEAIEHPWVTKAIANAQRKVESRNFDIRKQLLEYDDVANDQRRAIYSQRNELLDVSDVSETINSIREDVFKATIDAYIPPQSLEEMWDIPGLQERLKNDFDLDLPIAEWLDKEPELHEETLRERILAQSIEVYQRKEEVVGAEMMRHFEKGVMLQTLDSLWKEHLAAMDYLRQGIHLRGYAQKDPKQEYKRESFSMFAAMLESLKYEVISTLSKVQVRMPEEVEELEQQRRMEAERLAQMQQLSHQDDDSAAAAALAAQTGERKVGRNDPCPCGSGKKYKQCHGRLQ
Format: functional
Set-up: scale not given: direction of the effect not stated beside the values
`c1cnn(CC2CCCCN2Cc2cn3ccsc3n2)c1` (stereo not given) was tested, and the Percent Effect was -2.05%.
`CN(Cc1nnc(-c2ccco2)o1)C1CCCN(c2cccnn2)C1` (stereo not given) gave a Percent Effect of 2.65%.
Work on `O=C(NCCn1nc2ccccn2c1=O)c1cccc2[nH]ncc12` yielded a Percent Effect of -1.51%.
In the case of `Cc1nc(CN2CCCC(CCc3c(F)cccc3F)C2)c[nH]1` (stereo not given), the Percent Effect is reported as -4.35%.
With `CC(C)CN1C[C@@H]2CN(C(=O)[C@H]3CCCO3)C[C@@H]2C1=O` the Percent Effect was -2.4%.
With `CC(NC(=O)NCCCn1cncn1)c1ccccc1Cl` (stereo not given) the Percent Effect was 0.672%.
With `Cc1[nH]ccc1C(=O)N1CCCC(c2nccn2Cc2cscn2)C1` (stereo not given) the Percent Effect was -7.46%.
With `CCn1cc2c(n1)C(COC)CN(Cc1ccccn1)C2` (stereo not given) the Percent Effect was -4.98%.
Molecule `O=C1CCCc2nccc(-c3ccccc3)c21` has a Percent Effect of 3.95%.
In the case of `c1ccc(OCc2nnc3n2CCN(CC2CCOCC2)C3)nc1`, the Percent Effect is reported as -2.49%.
In the case of `CN(C)CC1CN(Cc2ccsc2)Cc2nccn2C1` (stereo not given), the Percent Effect is reported as -3.4%.
Molecule `CCOc1c(Cl)cccc1NCc1cc(C)on1` has a Percent Effect of -0.827%.
Work on `O=C(NCc1cc[nH]n1)NCC(c1ccc(F)cc1)N1CCOCC1` (stereo not given) yielded a Percent Effect of -1.44%.
`CCc1nccn1C1CCCN(C(=O)c2csc(NC(C)=O)n2)C1` (stereo not given) showed a Percent Effect of -3.11%.
For `Cc1ccc(C(=O)N2CCC3(CC2)CCN(CCN(C)C)C3=O)cn1`, the Percent Effect was -3.6%.
Work on `Cc1ccc(C(=O)N2CCN(Cc3ccsc3)CC2)n1C` yielded a Percent Effect of -2.67%.
Molecule `CS(=O)(=O)NCc1cc2n(n1)CCCN(Cc1cccc(C#N)c1)C2` has a Percent Effect of -4.38%.
Molecule `O=C(NCC1CC1)C1CCC2(CCN(C(=O)c3ccccn3)CC2)O1` (stereo not given) has a Percent Effect of -3.07%.
`O=C(NCc1cc[nH]n1)N(CCCO)C1CCc2ccccc21` (stereo not given) showed a Percent Effect of -1.28%.
`CCC(NC(=O)CC(F)(F)F)c1ccccc1OCC(=O)N1CCCC1` (stereo not given) gave a Percent Effect of -0.84%.
With `CNC(=O)c1cccnc1Oc1ccccc1` the Percent Effect was -2.06%.
`O=C(CSc1ccc(F)c(F)c1)NS(=O)(=O)c1ccc2c(c1)OCCO2` showed a Percent Effect of -1.98%.
`CCSCCC(=O)NS(=O)(=O)c1ccc2c(c1)OCCO2` was tested, and the Percent Effect was -2%.
For `CC1CCCCN1Cc1ccc(-c2ccccc2C(=O)O)cc1` (stereo not given), the Percent Effect was -1.02%.
For `Cc1noc(C)c1C(=O)N1CC[C@H]2C[C@@H](c3nccs3)O[C@@H]2C1`, the Percent Effect was -6%.
Work on `Cn1ccc(CN2CCC(NC(=O)Cc3ccccc3)CC2)cc1=O` yielded a Percent Effect of -2.78%.
With `O=S(=O)(c1ccccc1)N1CCCCC1c1cc[nH]n1` (stereo not given) the Percent Effect was -1.23%.
Work on `COCCN(C)C[C@@H]1CCC[C@@H]2CN(c3cc(OC)ncn3)C[C@@H]21` yielded a Percent Effect of -6.04%.
In the case of `CC(C)NC(=O)N1CCN(Cc2ccccn2)CC2(CC(=O)N(C)C2)C1` (stereo not given), the Percent Effect is reported as -6.73%.
For `CCn1nc(C)c(CCNC(=O)C2CCCN(C(=O)N(C)C)C2)c1C` (stereo not given), the Percent Effect was -5.72%.
Molecule `Cc1cccc(C(=O)N2CCCN(Cc3cnn(C)c3)CC2)n1` has a Percent Effect of -0.00911%.
`COCCC(=O)N1CCn2c(COCC3CC3)cnc2C1C` (stereo not given) gave a Percent Effect of -9.04%.
`c1ccc(CNC2CCc3ncnn3C2)nc1` (stereo not given) showed a Percent Effect of 0.311%.
`COCCOc1cccc(C(=O)N2CCCC(n3ccnc3C)C2)c1` (stereo not given) showed a Percent Effect of -2.56%.
Molecule `CC(C)N(Cc1nc2c(cnn2C)c(=O)[nH]1)c1ccccc1` has a Percent Effect of -2.48%.
In the case of `Cc1nc(CN2CCCC(CCc3ccc(F)cc3F)C2)c[nH]1` (stereo not given), the Percent Effect is reported as -4.78%.
With `COCC(C)N(C)C(=O)c1nc(S(C)(=O)=O)n2ccccc12` (stereo not given) the Percent Effect was -8.81%.
Molecule `Cc1ccccc1N1CC2(CCN(S(=O)(=O)c3cccs3)C2)CC1=O` (stereo not given) has a Percent Effect of -1.18%.
`Cc1ccc(CN2CCCn3c(nc(Cn4cncn4)cc3=O)C2)s1` gave a Percent Effect of -8.68%.
Molecule `Cc1ccc2oc(C(=O)N3CCc4nnc(N(C)C)cc4C3)cc2n1` has a Percent Effect of -3.69%.
